Laboratory results as given in PubChem BioAssay (NCATS).
Inconclusive results are not listed. Unmarked numbers belong to inactive results. Activity calls are given as the source filed them. The call rests on the fitted dose curve; in most records, active means well fitted cell-killing curve with a large enough effect; inconclusive means small, poorly fitted or top-dose-only effect; inactive means no such curve, though single readings can be large or run the other way.

experiment: qHTS of pediatric cancer cell lines to identify multiple opportunities for drug repurposing: Primary screen for Saos-2 cells (AID 1347097); settings: Saos-2 viability, CellTiter-Glo ATP luminescence, 48 h; series mostly up to 46 µM; activity change, negative = cytotoxic: at the top concentration; further: nearly all actives have a fitted effect of over 40% in size
In short: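 Quantitative HTS format: each compound titrated (MIPE 11 points from 0.78 nM, NPC 8 points from 0.59 nM) onto cells plated 5 hours earlier. After 48 h at 37 degrees C, CellTiter-Glo luminescence was recorded.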
On the % scale 0 is the no-effect control and ±100 the full control effect; potency means the concentration at half of the fitted maximal effect.

Row | SMILES | Potency | activity change, negative = cytotoxic
1 | COc1cc2c(cc1O)CCC1C2CC[C@@]2(C)C1CC[C@@H]2O (stereo partly specified) | 1.05 µM (active) | –
2 | CCc1ccc(C(=O)Nc2cc(CN3CCN(C)CC3)cc(C(F)(F)F)c2)cc1C#Cc1cnc2ccnn2c1 | 14.8 µM (active) | –
3 | CC(=O)N[C@@H]1[C@H](O[C@@H]2c3ccc(c(Cl)c3)Oc3cc4cc(c3O[C@H]3O[C@H](CO)[C@@H](O)[C@H](O)[C@H]3NC(=O)CCCCCCCC(C)C)Oc3ccc(cc3Cl)C[C@H]3NC(=O)[C@H](N)c5ccc(O)c(c5)Oc5cc(O)cc(c5)[C@H](NC3=O)C(=O)N[C@H]4C(=O)N[C@H]3C(=O)N[C@@H]2C(=O)N[C@@H](C(=O)O)c2cc(O)cc(O[C@H]4O[C@H](CO)[C@@H](O)[C@H](O)[C@H]4O)c2-c2cc3ccc2O)O[C@H](CO)[C@@H](O)[C@@H]1O | – | 19.1%
4 | Cc1[nH]c(C=C2C(=O)Nc3ccccc32)c(C)c1CCC(=O)O | 3.32 µM (active) | –
5 | N[C@H]1CN(c2c(F)cc3c(=O)c(C(=O)O)cn(C4C[C@@H]4F)c3c2Cl)CC12CC2 (stereo partly specified) | – | 49.2%
6 | CC(C)Oc1ccc(C(=O)N[C@H](CNC(=O)CN(C)C)Cc2ccc(-c3cn4cccc([C@H](C)O)c4n3)cc2)cc1Cl | 0.332 µM (active) | –
7 | Nc1nc(N)c2nc(-c3cccc(O)c3)c(-c3cccc(O)c3)nc2n1 | 18.7 µM (active) | –
8 | COc1cc(OC)cc(-c2ccc3ncc4ccc(=O)n(-c5ccc(N6CCNCC6)c(C(F)(F)F)c5)c4c3c2)c1 | 13.2 µM (active) | –
9 | C[C@H](CCC(=O)O)[C@H]1CCC2C3C[C@H](O)[C@@H]4C[C@H](O)CC[C@]4(C)C3CC[C@@]21C (stereo partly specified) | – | -15.5%
10 | CC(C)[C@H](CO)Nc1nc(Nc2cccc(Cl)c2)c2ncn(C(C)C)c2n1 | 9.35 µM (active) | –
11 | CC(C)NC[C@@H](C(=O)N1CCN(c2ncnc3c2[C@H](C)C[C@H]3O)CC1)c1ccc(Cl)cc1 | 6.62 µM (active) | –
12 | COC(=O)C=CC(=O)OC | – | -15.6%
13 | COc1ccc(C(C)=O)c(O)c1 | 1.66 µM (active) | –
14 | O=C1NC(O)CCN1[C@@H]1O[C@H](CO)[C@H](O)[C@H]1O (stereo partly specified) | – | 1.65%
15 | NC(=NCCCCCCN=C(N)N=C(N)Nc1ccc(Cl)cc1)N=C(N)Nc1ccc(Cl)cc1 | 18.7 µM (active) | –
16 | CCN(CC)Cc1ccc2cc(COC(=O)Nc3ccc(C(=O)NO)cc3)ccc2c1 | 0.935 µM (active) | –
17 | NC1=N[C@H]2[C@H](CS[C@H]2CCCCC(=O)O)N1 | – | 30.8% [at 16.1 µM]
18 | O=C(NC1CC1)c1cccc(-c2ccc3c(NC(=O)C4CC4)n[nH]c3c2)c1 | 2.96 µM (active) | –
19 | CN[C@@H]1C[C@H]2O[C@@](C)([C@H]1OC)n1c3ccccc3c3c4c(c5c6ccccc6n2c5c31)C(=O)N[C@H]4O | 0.235 µM (active) | –
20 | Oc1ccc([C@@H]2Oc3ccc(O)cc3[C@@H]3CCC[C@@H]32)cc1 | 6.62 µM (active) | –
21 | FC(F)c1nc2ccccc2n1-c1nc(N2CCOCC2)nc(N2CCOCC2)n1 | 0.526 µM (active) | –
22 | C=C1C(=CC=C2CCC[C@]3(C)[C@@H]([C@H](C)CCCC(C)(C)O)CC[C@@H]23)C[C@@H](O)C[C@@H]1O | 14.8 µM (active) | –
23 | COc1cc(C)c(C=CC(C)=CC=CC(C)=CC(=O)O)c(C)c1C | – | 10.8%
24 | NC(=O)c1ncn([C@@H]2O[C@H](CO)[C@@H](O)[C@@H]2O)c1O | – | 12.7%
25 | COc1cccc2c1C(=O)c1c(O)c3c(c(O)c1C2=O)C[C@@](O)(C(C)=O)C[C@H]3O[C@H]1C[C@H](N)[C@H](O)[C@H](C)O1 | 0.264 µM (active) | –
26 | O=C(Nc1cccc(Nc2ncc(Br)c(NCCc3cnc[nH]3)n2)c1)N1CCCC1 | 1.05 µM (active) | –
27 | CC(=O)NC(CS)C(=O)O (stereo unspecified) | – | -10.5%
28 | O=C1NC(=O)C(=Cc2ccc3nccc(-c4ccncc4)c3c2)S1 | 0.372 µM (active) | –

experiment: qHTS of pediatric cancer cell lines to identify multiple opportunities for drug repurposing: Primary screen for SK-N-SH cells (AID 1347098); settings: SK-N-SH viability, CellTiter-Glo luminescence, 48 h; series mostly up to 57 µM; activity change, negative = cytotoxic: at the top concentration; further: nearly all actives have a fitted effect of over 65% in size;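 on activity change, negative = cytotoxic: DMSO served as neutral control and bortezomib at 2.3 µM as positive control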
In short: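 Cells (500-1,000/well) rested 5 h, then received compounds for 48 h; metabolically active cells were measured by CellTiter-Glo luminescence. Final concentrations spanned up to 46 µM (MIPE, 11-point) or 0.59 nM-46 µM (NPC, 8-point) in primary screens, 11-point in follow-ups.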

Row | SMILES | Potency | activity change, negative = cytotoxic
29 | C=Cc1c(C)c2cc3nc(cc4[nH]c(cc5nc(cc1[nH]2)C(C)=C5CCC(=O)O)c(CCC(=O)OC)c4C)[C@@]1(C)C3=CC=C(C(=O)OC)[C@H]1C(=O)OC | 0.121 µM (active) | –
30 | CCc1ccc(C(=O)Nc2cc(CN3CCN(C)CC3)cc(C(F)(F)F)c2)cc1C#Cc1cnc2ccnn2c1 | 24.1 µM (active) | –
31 | CC(=O)N[C@@H]1[C@H](O[C@@H]2c3ccc(c(Cl)c3)Oc3cc4cc(c3O[C@H]3O[C@H](CO)[C@@H](O)[C@H](O)[C@H]3NC(=O)CCCCCCCC(C)C)Oc3ccc(cc3Cl)C[C@H]3NC(=O)[C@H](N)c5ccc(O)c(c5)Oc5cc(O)cc(c5)[C@H](NC3=O)C(=O)N[C@H]4C(=O)N[C@H]3C(=O)N[C@@H]2C(=O)N[C@@H](C(=O)O)c2cc(O)cc(O[C@H]4O[C@H](CO)[C@@H](O)[C@H](O)[C@H]4O)c2-c2cc3ccc2O)O[C@H](CO)[C@@H](O)[C@@H]1O | – | 17.6%
32 | Cc1[nH]c(C=C2C(=O)Nc3ccccc32)c(C)c1CCC(=O)O | 0.541 µM (active) | –
33 | N[C@H]1CN(c2c(F)cc3c(=O)c(C(=O)O)cn(C4C[C@@H]4F)c3c2Cl)CC12CC2 (stereo partly specified) | – | 5.95%
34 | CC(C)Oc1ccc(C(=O)N[C@H](CNC(=O)CN(C)C)Cc2ccc(-c3cn4cccc([C@H](C)O)c4n3)cc2)cc1Cl | 15.2 µM (active) | –
35 | Nc1nc(N)c2nc(-c3cccc(O)c3)c(-c3cccc(O)c3)nc2n1 | 19.2 µM (active) | –
36 | COc1cc(OC)cc(-c2ccc3ncc4ccc(=O)n(-c5ccc(N6CCNCC6)c(C(F)(F)F)c5)c4c3c2)c1 | 7.64 µM (active) | –
37 | CN(N=O)C(=O)N[C@H]1C(O)OC(CO)[C@@H](O)[C@H]1O (stereo partly specified) | – | 4.62%
38 | C[C@H](CCC(=O)O)[C@H]1CCC2C3C[C@H](O)[C@@H]4C[C@H](O)CC[C@]4(C)C3CC[C@@]21C (stereo partly specified) | – | 5.94%
39 | CC(C)[C@H](CO)Nc1nc(Nc2cccc(Cl)c2)c2ncn(C(C)C)c2n1 | 21.5 µM (active) | –
40 | CC(C)NC[C@@H](C(=O)N1CCN(c2ncnc3c2[C@H](C)C[C@H]3O)CC1)c1ccc(Cl)cc1 | 12.1 µM (active) | –
41 | COC(=O)C=CC(=O)OC | 15.2 µM (active) | –
42 | COc1ccc(C(C)=O)c(O)c1 | – | 13.4%
43 | O=C1NC(O)CCN1[C@@H]1O[C@H](CO)[C@H](O)[C@H]1O (stereo partly specified) | – | 18.6%
44 | NC(=NCCCCCCN=C(N)N=C(N)Nc1ccc(Cl)cc1)N=C(N)Nc1ccc(Cl)cc1 | 21.5 µM (active) | –
45 | CCN(CC)Cc1ccc2cc(COC(=O)Nc3ccc(C(=O)NO)cc3)ccc2c1 | 1.52 µM (active) | –

Row | SMILES | Potency | activity change, negative = cytotoxic
46 | NC1=N[C@H]2[C@H](CS[C@H]2CCCCC(=O)O)N1 | – | 25.4% [at 20 µM]
47 | C=CCNc1c(O)cc2c(O)c1C[C@@H](C)C[C@H](OC)[C@@H](O)[C@@H](C)C=C(C)[C@H](OC(N)=O)[C@@H](OC)C=CC=C(C)C(=O)N2 | 3.04 µM (active) | –
48 | Cn1cnc(=N)c2[nH]cnc21 | 1.92 µM (active) | –
49 | O=C(NC1CC1)c1cccc(-c2ccc3c(NC(=O)C4CC4)n[nH]c3c2)c1 | 1.71 µM (active) | –
50 | CN[C@@H]1C[C@H]2O[C@@](C)([C@H]1OC)n1c3ccccc3c3c4c(c5c6ccccc6n2c5c31)C(=O)N[C@H]4O | 0.607 µM (active) | –
51 | CN(CC(=O)N(Cc1ccc(C2CCCCC2)cc1)c1ccc(C(=O)O)c(O)c1)S(=O)(=O)c1c(F)c(F)c(F)c(F)c1F | 21.5 µM (active) | –
52 | COc1cc2c(Nc3ccc(Cl)c(Cl)c3F)ncnc2cc1OCC1C[C@@H]2CN(C)C[C@H]2C1 | 12.1 µM (active) | –
53 | Oc1ccc([C@@H]2Oc3ccc(O)cc3[C@@H]3CCC[C@@H]32)cc1 | 24.1 µM (active) | –
54 | C=C1C(=CC=C2CCC[C@]3(C)[C@@H]([C@H](C)CCCC(C)(C)O)CC[C@@H]23)C[C@@H](O)C[C@@H]1O | 3.83 µM (active) | –
55 | COc1cc(C)c(C=CC(C)=CC=CC(C)=CC(=O)O)c(C)c1C | – | 29.9%
56 | NC(=O)c1ncn([C@@H]2O[C@H](CO)[C@@H](O)[C@@H]2O)c1O | – | 20.9%
57 | COc1cccc2c1C(=O)c1c(O)c3c(c(O)c1C2=O)C[C@@](O)(C(C)=O)C[C@H]3O[C@H]1C[C@H](N)[C@H](O)[C@H](C)O1 | 0.121 µM (active) | –
58 | O=C(Nc1cccc(Nc2ncc(Br)c(NCCc3cnc[nH]3)n2)c1)N1CCCC1 | 13.6 µM (active) | –
59 | CC(C)OC(=O)[C@H](C)N[P@](=O)(OC[C@H]1O[C@@H](n2ccc(=O)[nH]c2=O)[C@](C)(F)[C@H]1O)Oc1ccccc1 | – | -0.727%
60 | CC(=O)NC(CS)C(=O)O (stereo unspecified) | – | 5.64%
61 | O=C1NC(=O)C(=Cc2ccc3nccc(-c4ccncc4)c3c2)S1 | 1.36 µM (active) | –
